# Test results: PubChem BioAssay (Tox21)
# Where “and” joins values, the source holds several entries; their conditions need not be identical. Equal values may be shown once. Results filed as inconclusive are left out. Entries that show only a call come without a potency. Calls of active or inactive are those of the source. Calls come from the whole dose curve; as a rule, active = well fitted inhibition curve with a large enough effect in the repeat runs; inconclusive = weak or mixed curves, or effect the other way; inactive = no such curve, though single readings can be large or run the other way.
# Biological target: Nuclear receptor subfamily 1 group I member 3 (Homo sapiens) (UniProt Q14994)
# Test: qHTS assay to identify small molecule antagonists of the constitutive androstane receptor (CAR) signaling pathway (AID 1224838);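 note: HepG2 cells stably expressing hCAR with CYP2B6 luciferase reporter stimulated by CITCO; nearly all actives have a fitted effect of over 40% in size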
# Conditions: HepG2-CYP2B6-hCAR luciferase, CITCO-stimulated, 24 h; series mostly up to 92.4 µM
# Description: U.S. Tox21 Program National Center for Advancing Translational Sciences [NCATS] NIH Chemical Genomics Center [NCGC] U.S. Environmental Protection Agency [EPA] National Institutes of Environmental Health Sciences [NIEHS] National Toxicology Program [NTP] U.S. Food and Drug Administration [FDA] Tox21 Assay Overview: The constitutive androstane receptor (CAR) is a nuclear receptor which regulates multiple drug metabolizing enzymes (DMEs) and transporters. Activating CAR will generally increase the transcription and subsequent translation of CYP2B6 and CYP3A4. These two DMEs represent about 50% of the drug metabolizing potential in the body. When CAR is deactivated, the metabolizing potential in the body will decrease, subsequently increasing the toxicity in the body or lowering the therapeutic potential of a pro-drug. Recently, there have also been studies performed indicating CARs role in energy metabolism and cancer therapy. Therefore, inhibiting CARs activity could have a potential effect on diabetes and cancer. Identifying environmental toxins and compounds which modulate CAR, through the use of the Tox21 10K compound collection, will be an important step in determining the toxicity and potential therapeutic effects these factors will have on the human body.
# Tox21 Assay Protocol Summary: A double-stable (hCAR and CYP2B6-2.2kb) transfected cell line, derived from human hepatoma (HepG2) cells, was utilized for the duration of the quantitative high-throughput screens. The HepG2-CYP2B6-hCAR cells suspended in DMEM culture medium supplemented with 10% FBS, 5 ug/mL blasticidin, 0.5 mg/mL geneticin, 100 U/mL penicillin and 100 ug/mL streptomycin were dispensed at 2500 cells/4 uL/well in 1536-well white solid bottom plates using a Multidrop Combi. After the assay plates were incubated at 37 C/5% CO2 for 4 hrs, 23 nL of compounds at 15 concentrations (from 5-48 columns) or positive control (from 1 to 4 columns) were transferred to the assay plates using a Pintool station. One uL of CITCO, was added using a Flying Reagent Dispenser to generate a final concentration of 50 nM CITCO inside each well. After a 24 hr incubation period at 37 C/5% CO2, four uL of ONE-Glo reagent was added into the assay plates using a Flying Reagent Dispenser. After a 30 min incubation period at room temperature, the luminescence intensity in the assay plates was measured using a ViewLux plate reader.
# Potency is the fitted concentration of half-maximal effect.
# Sequence of Nuclear receptor subfamily 1 group I member 3 (Homo sapiens) (Q14994 whole entry, looked up): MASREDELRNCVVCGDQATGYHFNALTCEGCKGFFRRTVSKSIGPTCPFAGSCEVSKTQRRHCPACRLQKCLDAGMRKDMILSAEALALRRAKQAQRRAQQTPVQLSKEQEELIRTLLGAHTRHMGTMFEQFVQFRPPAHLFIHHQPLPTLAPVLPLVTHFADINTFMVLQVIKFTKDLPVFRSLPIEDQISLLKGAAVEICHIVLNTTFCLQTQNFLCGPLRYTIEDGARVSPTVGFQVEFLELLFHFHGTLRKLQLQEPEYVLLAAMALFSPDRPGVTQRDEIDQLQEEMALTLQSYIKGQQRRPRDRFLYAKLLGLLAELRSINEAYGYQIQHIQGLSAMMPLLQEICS
row,Compound,Potency
1,Oc1ccc(-c2ccccc2)cc1,inactive
2,CC(O)CCO (stereo not given),inactive
3,O=P(Oc1ccccc1)(Oc1ccccc1)Oc1ccccc1,inactive
4,C#C[C@]1(O)CC[C@H]2[C@@H]3CCC4=CC(=O)CC[C@]4(C)[C@H]3CC[C@@]21C,inactive
5,O=c1oc2ccccc2c(O)c1C(CC(O)c1ccc(-c2ccc(Br)cc2)cc1)c1ccccc1 (stereo not given),inactive
6,Nc1ccc(-c2ccccc2)cc1,inactive
7,CCCCOCCOP(=O)(OCCOCCCC)OCCOCCCC,inactive
8,CCCCCCCCOC(=O)c1ccccc1C(=O)OCCCCCCCC,inactive
9,CC(C)=CC1C(C(=O)OCc2coc(Cc3ccccc3)c2)C1(C)C (stereo not given),inactive
10,CC(C)C(=O)OCC(C)(C)C(OC(=O)C(C)C)C(C)C (stereo not given),inactive
11,Nc1c(Cl)cc([N+](=O)[O-])cc1Cl,inactive
12,CCOC(=O)C(C)OC(=O)c1cc(Oc2ccc(C(F)(F)F)cc2Cl)ccc1[N+](=O)[O-] (stereo not given),inactive
13,CCCCC(CC)COC(=O)c1ccc(C(=O)OCC(CC)CCCC)c(C(=O)OCC(CC)CCCC)c1 (stereo not given),inactive
14,CC(C)N(C(=O)SCC(Cl)=C(Cl)Cl)C(C)C,inactive
15,CCC(C)c1ccc(O)cc1 (stereo not given),inactive
16,CCCCCCOC(=O)c1ccccc1C(=O)OCCCCCC,inactive
17,O=[N+]([O-])c1ccc(O)c([N+](=O)[O-])c1,inactive
18,Nn1cnnc1,inactive
19,CCOC(=S)S,24.3 µM (active) and 36.6 µM (active)
20,O=[N+]([O-])c1cccc2ccccc12,inactive

row,Compound,Potency
1,CC(C)(OOC(C)(C)c1ccccc1)c1ccccc1,inactive
2,COc1ccc(C=O)cc1,inactive
3,Cc1cc(Cl)ccc1OCCCC(=O)O,inactive
4,COP(=S)(OC)Oc1cc(Cl)c(Cl)cc1Cl,inactive
5,CCOCN(C(=O)CCl)c1c(C)cccc1CC,inactive
6,C#CCOS(=O)OC1CCCCC1Oc1ccc(C(C)(C)C)cc1 (stereo not given),inactive
7,c1nc[nH]n1,inactive
8,CC(C)(C)c1ccccc1O,inactive
9,CCC(C)c1cc([N+](=O)[O-])cc([N+](=O)[O-])c1O (stereo not given),inactive
10,Clc1nc(Cl)nc(Cl)n1,inactive
11,CCOc1cc(C=O)ccc1O,inactive
12,O=C1C=CC(=O)C=C1,inactive
13,CNC(=O)Oc1cccc2c1OC(C)(C)O2,inactive
14,CCC(CC)Nc1c([N+](=O)[O-])cc(C)c(C)c1[N+](=O)[O-],inactive
15,c1ccc(P(c2ccccc2)c2ccccc2)cc1,inactive
16,N#CC(Br)Br,inactive
17,CCCCC(CC)COC(=O)Cl (stereo not given),inactive
18,CCCCCCCCC(=O)NCc1ccc(O)c(OC)c1,inactive
19,c1cc(OCC2CO2)ccc1Cc1ccc(OCC2CO2)cc1 (stereo not given),inactive
20,CCCCN(CC)c1c([N+](=O)[O-])cc(C(F)(F)F)cc1[N+](=O)[O-],inactive
